Measured values as given in the supplement of paper PMC6555819.

tested on: LXRb:RXRa (NR concentration 270 nM, RXRa partner concentration 90 nM); test: PBM binding z-score (relative to random genomic background probes); higher = stronger binding; sequences stand for … in GC…GCGATTGACAGCGTAGAATGAAGG
In short: (§1)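 Ligand-free nuclear receptor dimers were bound for 1 h to custom Agilent 4×180K protein-binding microarrays. Detection used antibodies against each partner (one per run). Binding z-scores rest on regression-normalized fluorescence, with random background probes as the reference.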

| Sequence | PBM binding z-score |
| --- | --- |
| CAAACTAGCTCAAAGGTCAAAGTCGAGCCAACCA | 5.66 |
| GGAACGAGGGCAAGTCGATAGCAGAGTTTGATGG | -0.0585 |
| CAGCGTAGGTCAGGGCCAGTATAGGAGGAACGTT | 0.759 |
| TATTGTAGATCAACAGGAGGTTAAGAAAGATCGA | 1.03 |
| CAGCCTAGGTCAGGGCCAATATAGGAGGAACGTT | 0.824 |
| CTCGAAAAGTCGTGCTCAGGTGAGTATACCAAAC | 0.084 |
| GCGATTGGGGCAAAGCAGGTTACCATAAGGTTGG | 0.678 |
| TCGTGTAGATCAACAGGAGGTTAAGAAAGATCGA | 0.789 |
| CCTATTAGTTTACCATAAGGGCAACCGAAGCTCG | 0.679 |
| GCTAGTCGGTCAGTAAAAGGTCACACACCGGTCG | 4.32 |
| TCTATTAGTTGAACGGCAACCGACGAGTCCGTTT | 0.621 |
| ATCTCTAAGTAACAAGTTCAGTGAAAGAGAGGAC | 0.595 |
| GCTAGTTGGTCAGTAAAAGGTCCCACACCGGTCG | -0.485 |
| TCATATAGGTAAACGGTGAAAGTCGGTGTGGTAA | 0.712 |
| ACTAGTTGGTCAGCTGAGGTCACATACAATTCGG | 3.37 |
| CGTCCAAGGTCATAGGAGGTCAGTGAGGACAGAT | 6.18 |
| TCATATAGGTAAATGCTAGGTGAAAGTGCGATCT | 0.829 |
| TCCAGTAGGTTAGGGGCATTCAGAATGGCGTCGA | 1.19 |
| CTCGAAAGGTCGTGCTCAGGTGAGTAGACCAAAC | 3.08 |
| CCTAGTAGGTCAGGAGGTCACACACCGGATATGA | 4.41 |

| Sequence | PBM binding z-score |
| --- | --- |
| CAAACTAGGTCACGAAAGTTCAAAGTCGAATGAC | 6.15 |
| TCTTGTAGATCAAGGGTTAAGAAAGCCGAAGCCT | 0.958 |
| TTACCAAGATGAGCTGAGGTCGTTGATCCAACTC | 0.458 |
| CCTTACGGGTCAAGGTTATAGCGCGGGTGGTACG | 2.75 |
| TAGTCTAGGTCATGGGCCAGTATACCACGCGAAC | 2.58 |
| ATCTCTAGGTAAAAGTTCAGTCAATCCCGAGGAT | 1.6 |
| AGTCAAAGTTCACTAGGGAACGTAAGATTCAGCT | 3.27 |
| CGTCCAAGGTCATAGAAGGTCAGTGAAGACAGAT | 5.81 |
| CCAGACAGGTGACAGGTAACTCAGTCTGGTACGC | -0.0936 |
| CTCGAAAGGTCGTGCTCACGTGAGTATACCAAAC | 3.69 |
| TTACCAAGGTGAGCAGAGGTCGTTGATCCAACTC | 1.37 |
| ATGTCTAGGTAAAGTTCAGTGAAAGATCGATAGA | 1.15 |
| CCGACTGGGGCACAAAGGTTACCATACCATCCGG | 1.44 |
| TATACAGGGTCAAAGGCCAGCGTACGAATGTCGA | 4.8 |
| CCTACTGGGCAATTCAGAGGTCATTGATCATATG | 3.68 |
| ACTATTAGTTGACTTGGGGCAACCGATACGACGC | 0.754 |
| CCGACTTGGGCAGAAAGGTTACCATACCATCCGG | 0.646 |
| GCTAGCACGCCATTTGGGTCACTCAATGACGGGC | -0.179 |
| TCGAGTAGGTTAGGGGCATTCAAAATGGCGTCGA | 1.22 |
| CCTCGGAGGACAGAAGGTCAGAGCCGTCCGCTTT | 1.2 |

tested on: LXRb homodimer (NR concentration 270 nM); test: as above
In short: as §1

| Sequence | PBM binding z-score |
| --- | --- |
| CAAACTAGCTCAAAGGTCAAAGTCGAGCCAACCA | 2.54 |
| GGAACGAGGGCAAGTCGATAGCAGAGTTTGATGG | -0.781 |
| CAGCGTAGGTCAGGGCCAGTATAGGAGGAACGTT | -1.03 |
| TATTGTAGATCAACAGGAGGTTAAGAAAGATCGA | 0.546 |
| CAGCCTAGGTCAGGGCCAATATAGGAGGAACGTT | -1.05 |
| CTCGAAAAGTCGTGCTCAGGTGAGTATACCAAAC | -0.108 |
| GCGATTGGGGCAAAGCAGGTTACCATAAGGTTGG | -0.273 |
| TCGTGTAGATCAACAGGAGGTTAAGAAAGATCGA | -0.51 |
| CCTATTAGTTTACCATAAGGGCAACCGAAGCTCG | 0.527 |
| GCTAGTCGGTCAGTAAAAGGTCACACACCGGTCG | 0.747 |
| TCTATTAGTTGAACGGCAACCGACGAGTCCGTTT | 0.735 |
| ATCTCTAAGTAACAAGTTCAGTGAAAGAGAGGAC | 0.901 |
| GCTAGTTGGTCAGTAAAAGGTCCCACACCGGTCG | -0.39 |
| TCATATAGGTAAACGGTGAAAGTCGGTGTGGTAA | -0.229 |
| ACTAGTTGGTCAGCTGAGGTCACATACAATTCGG | 0.543 |
| CGTCCAAGGTCATAGGAGGTCAGTGAGGACAGAT | 0.987 |
| TCATATAGGTAAATGCTAGGTGAAAGTGCGATCT | 0.24 |
| TCCAGTAGGTTAGGGGCATTCAGAATGGCGTCGA | -0.0601 |
| CTCGAAAGGTCGTGCTCAGGTGAGTAGACCAAAC | 0.0468 |
| CCTAGTAGGTCAGGAGGTCACACACCGGATATGA | 0.811 |

| Sequence | PBM binding z-score |
| --- | --- |
| CAAACTAGGTCACGAAAGTTCAAAGTCGAATGAC | 1.48 |
| TCTTGTAGATCAAGGGTTAAGAAAGCCGAAGCCT | -0.606 |
| TTACCAAGATGAGCTGAGGTCGTTGATCCAACTC | -0.782 |
| CCTTACGGGTCAAGGTTATAGCGCGGGTGGTACG | 0.134 |
| TAGTCTAGGTCATGGGCCAGTATACCACGCGAAC | 1.74 |
| ATCTCTAGGTAAAAGTTCAGTCAATCCCGAGGAT | 1.34 |
| AGTCAAAGTTCACTAGGGAACGTAAGATTCAGCT | 0.67 |
| CGTCCAAGGTCATAGAAGGTCAGTGAAGACAGAT | 0.783 |
| CCAGACAGGTGACAGGTAACTCAGTCTGGTACGC | -0.582 |
| CTCGAAAGGTCGTGCTCACGTGAGTATACCAAAC | 0.397 |
| TTACCAAGGTGAGCAGAGGTCGTTGATCCAACTC | -0.627 |
| ATGTCTAGGTAAAGTTCAGTGAAAGATCGATAGA | 0.816 |
| CCGACTGGGGCACAAAGGTTACCATACCATCCGG | -1.09 |
| TATACAGGGTCAAAGGCCAGCGTACGAATGTCGA | 2.36 |
| CCTACTGGGCAATTCAGAGGTCATTGATCATATG | 0.374 |
| ACTATTAGTTGACTTGGGGCAACCGATACGACGC | 1.05 |
| CCGACTTGGGCAGAAAGGTTACCATACCATCCGG | -1.09 |
| GCTAGCACGCCATTTGGGTCACTCAATGACGGGC | -1.07 |
| TCGAGTAGGTTAGGGGCATTCAAAATGGCGTCGA | -0.0733 |
| CCTCGGAGGACAGAAGGTCAGAGCCGTCCGCTTT | -0.824 |
